Here are results for 71 compounds from ChEMBL document CHEMBL4513216, “Probing the Open Global Health Chemical Diversity Library for Multistage-Active Starting Points for Next-Generation Antimalarials” (ACS Infect Dis, 2020).

Among all 69,000 compounds or so, about 8,600 (12%) showed an effect of 50% or more. The list comes from a sample in which strong results are over-represented; it also holds similar structures and randomly drawn compounds.

For the test, the system named is Plasmodium berghei. The experiment in a line: Screen against P. berghei liver stage (PbLuc), transformed with Luciferase, at 10uM. It is filed as functional, HepG2. As to conditions: tested at 10 uM.
`O=C(Cc1ccc(F)cc1)N1CCCCC1c1ccn2ccnc2n1` (stereo unspecified): the INHIBITION is reported as 7.39%. The value for `CN(C)S(=O)(=O)N1C[C@H](Oc2cccnc2)[C@H]2OCCC[C@H]21` was 14.2%. Then `O=C(NCc1ccco1)c1cc[n+]([O-])cc1`, with -10.0965%; and `COC[C@@]12CCO[C@@H]1CCN(C(=O)C1CCOCC1)C2`, with 13.1%; and `O=C([C@@H]1COC[C@H]2CN(C3CCOCC3)C[C@H]21)N1CCOCC1`, with -5.69%. The value for `CS(=O)(=O)NC[C@]12COC[C@H]1CN(CC1CCC1)C2` was 66.6%; that for `CNS(=O)(=O)c1cccc(CNc2ncccn2)c1` was 50.5%. With `O=C(COC[C@@]12CCC[C@@H]1CN(C1CCCC1)C2)N1CCCC1`, the INHIBITION stood at 34.9%. The value for `N#Cc1ccccc1C(=O)N1C[C@@H]2CC[C@H]1CN(c1ncccn1)C2` was 12.9%; that for `O=C(NCCCOCc1ccco1)c1cccnc1N1CCOCC1` was 18.2%. Then `Cc1c(S(=O)(=O)N(CCc2ccccc2)Cc2ccn(C)n2)cnn1C`, with 41.9%. Then `Cc1cccc(OCC(O)CNCc2c(C)nn(C)c2N(C)C)c1` (stereo unspecified), with -45.2%; and `Cc1cc(Cl)ccc1NCc1ccc(C(=O)N(C)C)[nH]1`, with 3.03%; and `CN(C)[C@@H]1CN(Cc2ccccc2O)C[C@H]1c1cn(C)c2ccccc12`, with 49.5%.

With `Cc1ccc(-c2cc(CNC(=O)NC3CCCCNC3=O)on2)cc1` (stereo unspecified), the INHIBITION is reported as -22.1%. Take `NC(=O)CN1CC(O)c2ccccc2S1(=O)=O` (stereo unspecified): the INHIBITION is on record as 37.4%. As to `Fc1ccc(Sc2ccccc2CNC2=NCCN2)cc1`, the INHIBITION turned out to be 83.3%. Then `O=C1CCCN1CCCN1CCCCC1Cn1cncn1` (stereo unspecified), with 50.4%. Then `CCn1cc(S(=O)(=O)NC(=O)CCc2c[nH]c3ccccc23)cn1`, with 61.5%; and `COCCC(=O)N1Cc2ccccc2OC2(CCOCC2)C1`, with 26.05%. Then `Cc1c(-c2cc(C(F)F)nc3sc(C(N)=O)c(N)c23)cnn1C`, with -17.2%.

With `Cn1ncc2c(=O)[nH]c(CN3CCCC3CCc3ccccc3)nc21` (stereo unspecified), the INHIBITION is recorded as 19.6%. Then `CCn1cc(NC(=O)NCc2ccc3c(c2)OCO3)cn1`, with -25.9%; and `Cc1cnn(CC2CCCN2C(=O)CCc2c(C)nn(C)c2C)c1` (stereo unspecified), with 0.825%. On to `Cc1nn(C)c(N(C)C)c1CNCc1ccnc(N2CCCCC2)c1`, for which the INHIBITION is listed as -56.7%. For `Cc1nn(C)c(Cl)c1C1CCCN1Cc1nnc(C2CC2)n1C` (stereo unspecified), the INHIBITION is on record as 7.93%.

As for `c1csc(CN2CCn3c(Cn4cncn4)cnc3C2)n1`, the INHIBITION amounted to 45.5%.

Take `COc1cccc(Cn2ncnc2CCSC)c1`: the INHIBITION is reported as -32.9%. `Cn1nc(C2CCNC2)c2c(C(=O)NCC(F)(F)F)cc(C3CC3)nc21` (stereo unspecified): the INHIBITION is reported as 47.4%.

With `CCC[C@H]1CN(c2nc(CO)cs2)C[C@@H]1NC(=O)C1CCC1`, the INHIBITION was 48.2%. On to `CCc1ncc(C(=O)NCCNC(=O)Cc2ccc(F)cc2)s1`, for which the INHIBITION is recorded as -49.7%. Take `COCCCN1Cc2cccc(NC(=O)c3ccccc3Cl)c2C1`: the INHIBITION amounted to 50%. As to `Fc1ccc2[nH]c([C@H]3CCN(C4CCOCC4)C3)nc2c1`, the INHIBITION is 31.2%.

For `CCc1cccc(N2CCC(NC(=O)C3CCC3)CC2)c1`, the INHIBITION was found to be 64.7%. `O=S(=O)(C/C=C/c1ccccc1)Cc1nc(C2CC2)no1`: the INHIBITION was 45%.

Regarding `CC(=O)N1CCCN(C(=O)CN(C)c2ccc(Cl)cn2)CC1`, the INHIBITION is 22.8%. Then `Cc1nc(N2CC[C@@H](NC(=O)c3cnccn3)[C@H](O)C2)c2ccsc2n1`, with 85.1%; and `CCOc1ccc(Br)cc1C1CCCCN1` (stereo unspecified), with 18.4%.

Turning to `CC(C)Sc1ncccc1C(=O)NCc1ccoc1`, the INHIBITION was found to be 42.9%. Take `Cc1cc(CN2CCOC(CNc3cccnn3)C2)no1` (stereo unspecified): the INHIBITION amounted to 7.12%. With `CN(C)C(=O)c1cccc(C2CCN(c3ncccn3)CC2)n1`, the INHIBITION came out at -19.7%. The value for `OC1CCN(c2ccnc(NCCN3CCc4ccccc4C3)n2)C1` (stereo unspecified) was 8.38%.

In the case of `CCc1cc(N2CCCC(CC)(C(=O)O)C2)nc(N2CCOCC2)n1` (stereo unspecified), the INHIBITION is on record as 39.6%. The value for `Cc1nn(C)c2ncc(S(=O)(=O)N3CCCC(C(N)=O)C3)cc12` (stereo unspecified) was 36.5%. In the case of `Cc1nonc1CN(C)c1nc(-c2ccco2)nc2c1CCN(C)CC2`, the INHIBITION is 75.4%. Then `Cc1ccc(CN2C(=O)CCC23CCC(NC2CCOC2)CC3)cc1` (stereo unspecified), with 35.8%. On to `CC(CN1CCOCC1)NC(=O)c1cc(Cl)c2c(c1)OCCO2` (stereo unspecified), for which the INHIBITION is -23.7%. On to `CCOc1ncnc2c1CCN(Cc1csc(C)n1)CC2`, for which the INHIBITION is listed as 1.94%.

`CNS(=O)(=O)c1ccc(CNC(=O)C2CN(C)CCO2)cc1` (stereo unspecified): the INHIBITION is listed as 50%.

As for `CN(Cc1ccno1)c1nc(C2CCCC2)nc2c1cnn2C`, the INHIBITION is reported as 20%.

As to `N#Cc1cccnc1N1CCCN(C(=O)CCn2cccn2)CC1`, the INHIBITION was determined as 29.2%. Then `Cc1cc2n(n1)CCN(c1nc(N(C)C)nc3c1CCNC3)C2`, with 57.6%; and `NC(=O)[C@@H]1Cc2ccccc2N1C(=O)C1CC(c2ccccc2)=NO1` (stereo partly specified), with -13.6%; and `CCCn1ncc(C(=O)N(CCOC)Cc2c(C)nn(CC)c2C)c1C`, with -89.3%. The value for `COc1cc(CSc2nnc(C)n2CC(N)=O)ccc1SC` was -9.93%. Then `Cc1nn(C)cc1-c1ccnc(N(C)Cc2ccon2)n1`, with 49.6%.

As to `Cc1occc1C(=O)NCCOc1ccc(C(F)(F)F)cn1`, the INHIBITION was 27.7%.

As for `CCCN(C1CCc2ccccc2C1)S(C)(=O)=O` (stereo unspecified), the INHIBITION is recorded as 2.97%.

As for `CS(=O)(=O)NC[C@]12COC[C@H]1CN(C(=O)C1CC(F)(F)C1)C2`, the INHIBITION came to 57.5%. Then `CCC(CO)NCc1ccc(-c2ccc(F)cc2)o1` (stereo unspecified), with 14.4%; and `CC(=O)N1CCN([C@@H]2CCC[C@@H](N(C)C(=O)C3CC3)[C@H]2O)CC1`, with 45.6%. For the compound `COCC(=O)N1CCC2(COCc3cnc(NCc4ccco4)nc32)C1` (stereo unspecified), the INHIBITION is listed as 24.3%.

As to `CN(C)C(=O)c1cccc(C[S+]([O-])CC(=O)NC2CCCC2)c1` (stereo unspecified), the INHIBITION is 54.4%. For `c1ccc(OC[C@]23COC[C@H]2CN(C2CCOCC2)C3)nc1`, the INHIBITION was found to be -4.32%. For the compound `O=C(CCNC(=O)c1ccoc1)Nc1cc(F)cc(F)c1`, the INHIBITION is given as 54.5%.

Turning to `CN1CCO[C@@H]2CN(C(=O)NCc3ccccc3)CC[C@@H]2C1`, the INHIBITION came to 16.8%. With `Cc1ccccc1-c1noc(CNc2ccc(F)cc2OCCO)n1`, the INHIBITION came out at 52.6%. `CCOc1ccc(Cl)c(C(=O)N2CCCC(c3cc(C)[nH]n3)C2)n1` (stereo unspecified): the INHIBITION was -4.13%. For the compound `COc1ccccc1CNC(Cc1cccs1)c1nc(C)cs1` (stereo unspecified), the INHIBITION was 47.2%.

`COc1cccc(COCC(=O)NC(C)c2nnc3n2CCC3)c1` (stereo unspecified): the INHIBITION was -0.613%. Consider `Cc1ccc(N2CCCC(NCc3ccc(Cl)o3)C2)nn1` (stereo unspecified), for which the INHIBITION is on record as -12.1%.
